Test results from PubChem BioAssay AID1159580 (chemical genetic matrix, 2015).
In all, about 5,500 compounds went through this assay and about 2,000 (36%) were called active. Not shown: some 18% with an inconclusive outcome. Rule as the data show it: active = normalized growth mostly below about 0.91 (no sharp cut-off); inconclusive = no clear call, values can overlap the other calls; inactive = mostly above about 0.92. The list shows a part of the results.

Assay: chemical genetic growth profiling, strain panel (AID 1159580);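 also: tested at 20 µM; growth read once vehicle control cultures reached saturation at 30 °C; 1 = growth at the plate median or of vehicle wells; lower values mean less growth of the strain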
Details: S. cerevisiae deletion strains, growth OD

Measured: normalized growth

O=[N+]([O-])c1cccc(C2CC(c3ccccc3)=Nc3ccccc3S2)c1 (stereo unspecified)
inactive: locus YAR019C, strain CDC15, hits give low values 0.947 | locus YBL105C, strain PKC1, hits give low values 0.953 | locus YBR135W, strain CKS1, hits give low values 0.959 | locus YBR136W, strain MEC1, hits give low values 0.974 | locus YBR160W, strain CDC28, hits give low values 0.966 | locus YDL017W, strain CDC7, hits give low values 0.97 | locus YDL028C, strain MPS1, hits give low values 0.965 | locus YDL101C, strain DUN1, hits give low values 0.95 | locus YDL108W, strain KIN28, hits give low values 0.975 | locus YDL132W, strain cdc53, hits give low values 0.952 | locus YDL214C, strain PRR2, hits give low values 0.962 | locus YDR052C, strain DBF4, hits give low values 0.973 | locus YDR054C, strain cdc34, hits give low values 0.946 | locus YDR226W, strain ADK1, hits give low values 0.953 | locus YDR477W, strain SNF1, hits give low values 0.962 | locus YER123W, strain YCK3, hits give low values 1 | locus YER133W, strain GLC7, hits give low values 0.96 | locus YFL009W, strain cdc4, hits give low values 0.959 | locus YFL029C, strain CAK1, hits give low values 0.939 | locus YFR003C, strain YPI1, hits give low values 0.973 | locus YFR019W, strain FAB1, hits give low values 0.996 | locus YFR028C, strain CDC14, hits give low values 0.948 | locus YGR040W, strain KSS1, hits give low values 0.955 | locus YGR052W, strain FMP48, hits give low values 1.06 | locus YGR092W, strain DBF2, hits give low values 0.969 | locus YHR030C, strain SLT2, hits give low values 0.976 | locus YHR079C, strain IRE1, hits give low values 0.975 | locus YHR082C, strain KSP1, hits give low values 0.997 | locus YHR205W, strain SCH9, hits give low values 0.934 | locus YIL147C, strain SLN1, hits give low values 0.969 | locus YJL095W, strain BCK1, hits give low values 0.982 | locus YJL128C, strain PBS2, hits give low values 0.93 | locus YJL157C, strain FAR1, hits give low values 0.969 | locus YJR016C, strain ILV3, hits give low values 0.954 | locus YJR066W, strain TOR1 (second series), hits give low values 0.934 | locus YJR066W, strain TOR1, hits give low values 0.974 | locus YKL048C, strain ELM1, hits give low values 0.971 | locus YKL067W, strain YNK1, hits give low values 0.968 | locus YKL101W, strain HSL1, hits give low values 0.965 | locus YKL193C, strain SDS22, hits give low values 0.954 | locus YKL203C, strain TOR2, hits give low values 1.01 | locus YLR113W, strain HOG1, hits give low values 0.927 | locus YLR133W, strain CKI1, hits give low values 0.977 | locus YLR403W, strain SFP1, hits give low values 0.95 | locus YML070W, strain DAK1, hits give low values 0.975 | locus YMR001C, strain CDC5, hits give low values 0.946 | locus YMR205C, strain PFK2 (second series), hits give low values 0.967 | locus YMR277W, strain FCP1, hits give low values 0.952 | locus YNL006W, strain LST8, hits give low values 0.97 | locus YNL020C, strain ARK1, hits give low values 0.963 | locus YNL161W, strain CBK1, hits give low values 0.957 | locus YNL183C, strain NPR1, hits give low values 0.985 | locus YNL207W, strain RIO2, hits give low values 0.964 | locus YNL222W, strain SSU72, hits give low values 0.958 | locus YNL307C, strain MCK1 (second series), hits give low values 0.98 | locus YOL078W, strain AVO1, hits give low values 0.952 | locus YOL136C, strain PFK27, hits give low values 0.996 | locus YOR061W, strain CKA2, hits give low values 0.949 | locus YOR119C, strain RIO1, hits give low values 0.975 | locus YOR231W, strain MKK1, hits give low values 0.983 | locus YOR329C, strain SCD5, hits give low values 0.95 | locus YPL031C, strain PHO85, hits give low values 0.961 | locus YPL153C, strain RAD53, hits give low values 0.964 | locus YPL204W, strain HRR25, hits give low values 0.979 | locus YPL209C, strain IPL1, hits give low values 0.957 | locus YPL256C, strain CLN2, hits give low values 0.939 | locus YPR025C, strain CCL1, hits give low values 0.954 | locus YPR106W, strain ISR1, hits give low values 0.967 | locus YPR111W, strain DBF20, hits give low values 0.968 | strain NNK1, hits give low values 0.963 | strain TSCII, hits give low values 0.946
